# This excerpt belongs to a sample that is enriched for the strongest signals.
# Legend:
# Assay in all cases: glycan array binding signal (z-score within array); higher = stronger binding
# Conditions in all cases: glycan notation: IUPAC condensed, linker removed
# [1] = molecular target: Fuc(a1-2)Gal(b1-3)GalNAc(a1-3)[Fuc(a1-2)]Gal(b1-4)Glc
# Summary of the method: (§1)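 From the Consortium for Functional Glycomics database, 3228 arrays were curated, keeping only those whose protein sequence was available. Binding is given as a within-array Z-score averaged across arrays sharing a protein sequence and across linkers. Negative Z-scores can be read as non-binding.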
# [2] = molecular target: Fuc(a1-2)Gal(b1-4)Fuc(a1-3)]GlcNAc(b1-2)Man(a1-3)[Fuc(a1-2)Gal(b1-4)[Fuc(a1-3)]GlcNAc(b1-2)Man(a1-6)]Man(b1-4)GlcNAc(b1-4)GlcNAc
# Summary of the method: as §1
# [3] = molecular target: Fuc(a1-2)Gal(b1-4)[Fuc(a1-3)]GlcNAc(b1-2)Man(a1-3)[Fuc(a1-2)Gal(b1-4)[Fuc(a1-3)]GlcNAc(b1-2)Man(a1-6)]Man(b1-4)GlcNAc(b1-4)[Fuc(a1-6)]GlcNAc
# Summary of the method: as §1
# [4] = molecular target: Fuc(a1-2)Gal(b1-4)[Fuc(a1-3)]GlcNAc(b1-3)Gal(b1-4)[Fuc(a1-3)]GlcNAc(b1-3)Gal(b1-4)[Fuc(a1-3)]GlcNAc
# Summary of the method: as §1
# Fuc(a1-2)Gal6S(b1-4)Glc = molecular target: Fuc(a1-2)Gal6S(b1-4)Glc
# Summary of the method: as §1
# [5] = molecular target: Fuc(a1-2)[Gal(a1-3)]Gal(b1-3)GalNAc(b1-3)Gal(a1-4)Gal(b1-4)Glc
# Summary of the method: as §1
# [6] = molecular target: Fuc(a1-2)[Gal(a1-3)]Gal(b1-4)[Fuc(a1-3)]Glc
# Summary of the method: as §1
# [7] = molecular target: Fuc(a1-2)[Gal(a1-3)]Gal(b1-4)[Fuc(a1-3)]GlcNAc
# Summary of the method: as §1
# [8] = molecular target: Fuc(a1-2)[GalNAc(a1-3)]Gal(b1-3)GlcNAc(b1-3)GalNAc
# Summary of the method: as §1
# [9] = molecular target: Fuc(a1-2)[GalNAc(a1-3)]Gal(b1-4)Glc
# Summary of the method: as §1
# Fuc(a1-3)GlcNAc = molecular target: Fuc(a1-3)GlcNAc
# Summary of the method: as §1
# [10] = molecular target: Fuc(a1-3)[Gal(b1-4)]GlcNAc6S
# Summary of the method: as §1
# Gal(b1-3)Gal(b1-4)GlcNAc = molecular target: Gal(b1-3)Gal(b1-4)GlcNAc
# Summary of the method: as §1
# [11] = molecular target: Gal(b1-3)GlcNAc(a1-6)Gal(b1-4)GlcNAc
# Summary of the method: as §1
# [12] = molecular target: Gal(b1-3)GlcNAc(b1-6)GalNAc
# Summary of the method: as §1
# [13] = molecular target: Gal(b1-4)GlcNAc(b1-2)Man(a1-3)[Gal(b1-4)GlcNAc(b1-2)Man(a1-6)]Man(b1-4)GlcNAc(b1-4)[Fuc(a1-6)]GlcNAc
# Summary of the method: as §1
# [14] = molecular target: Gal(b1-4)GlcNAc(b1-3)Gal(b1-4)GlcNAc
# Summary of the method: as §1
# [15] = molecular target: Gal(b1-4)GlcNAc(b1-3)Gal(b1-4)GlcNAc(b1-3)Gal(b1-4)GlcNAc(b1-2)[Gal(b1-4)GlcNAc(b1-3)Gal(b1-4)GlcNAc(b1-3)Gal(b1-4)GlcNAc(b1-6)]Man(a1-6)[Gal(b1-4)GlcNAc(b1-3)Gal(b1-4)GlcNAc(b1-3)Gal(b1-4)GlcNAc(b1-2)Man(a1-3)]Man(b1-4)GlcNAc(b1-4)[Fuc(a1-6)]GlcNAc
# Summary of the method: as §1
# [16] = molecular target: Gal(b1-4)GlcNAc(b1-3)Gal(b1-4)GlcNAc(b1-3)Gal(b1-4)GlcNAc(b1-3)Gal(b1-4)GlcNAc(b1-2)Man(a1-3)[Gal(b1-4)GlcNAc(b1-3)Gal(b1-4)GlcNAc(b1-3)Gal(b1-4)GlcNAc(b1-3)Gal(b1-4)GlcNAc(b1-2)Man(a1-6)]Man(b1-4)GlcNAc(b1-4)GlcNAc
# Summary of the method: as §1
# [17] = molecular target: Gal(b1-4)GlcNAc(b1-3)GalNAc
# Summary of the method: as §1
# Gal(b1-4)GlcNAc6P = molecular target: Gal(b1-4)GlcNAc6P
# Summary of the method: as §1
# [18] = molecular target: Gal3S(b1-4)[Fuc(a1-3)]Glc6S
# Summary of the method: as §1
# GlcA(b1-6)Gal = molecular target: GlcA(b1-6)Gal
# Summary of the method: as §1
# [19] = molecular target: GlcNAc(a1-3)Gal(b1-4)GlcNAc
# Summary of the method: as §1
# [20] = molecular target: GlcNAc(a1-4)Gal(b1-4)GlcNAc(b1-3)Gal(b1-4)Glc
# Summary of the method: as §1
# [21] = molecular target: GlcNAc(b1-2)Man(a1-3)[GlcNAc(b1-4)][GlcNAc(b1-2)Man(a1-6)]Man(b1-4)GlcNAc(b1-4)GlcNAc
# Summary of the method: as §1
# [22] = molecular target: GlcNAc(b1-2)[GlcNAc(b1-4)]Man(a1-3)[GlcNAc(b1-4)][GlcNAc(b1-2)[GlcNAc(b1-6)]Man(a1-6)]Man(b1-4)GlcNAc(b1-4)GlcNAc
# Summary of the method: as §1
# [23] = molecular target: GlcNAc(b1-3)Gal(b1-4)GlcNAc(b1-2)Man(a1-3)[GlcNAc(b1-3)Gal(b1-4)GlcNAc(b1-2)Man(a1-6)]Man(b1-4)GlcNAc(b1-4)[Fuc(a1-6)]GlcNAc
# Summary of the method: as §1
binder,measurement,setting,value
LlpA (Arthrobacter sp) (protein) MGSSHHHHHHSSGLVPRGSHMTLHPETALRPGAAATSPNSRYRLLYQTDGNLVLYGPDGPLWDSGTNGHGAGACIMQADGNLVLYGPNDEYVWDTETDNNPGSRLVIQDDGNAVIYRPDGSPLWATETCQPPGSADSHVLQSGSTLTPTHGIRSANGLYGLLYQTDGNLVFYGPDGPLWDSGTNGRGAGACIMQPDGNLVLYGPHDEYVWDTETDNNPGSRLVIQDDGNAVIYRPDGNPTWVTGTH,glycan array binding signal (z-score),[1],-0.605
same,glycan array binding signal (z-score),[2],1.72
same,glycan array binding signal (z-score),[3],1.97
same,glycan array binding signal (z-score),[4],-0.294
same,glycan array binding signal (z-score),Fuc(a1-2)Gal6S(b1-4)Glc,0.733
same,glycan array binding signal (z-score),[5],-0.344
same,glycan array binding signal (z-score),[6],-1.15
same,glycan array binding signal (z-score),[7],0.864
same,glycan array binding signal (z-score),[8],2.37
same,glycan array binding signal (z-score),[9],-0.96
same,glycan array binding signal (z-score),Fuc(a1-3)GlcNAc,-0.654
same,glycan array binding signal (z-score),[10],1.84
same,glycan array binding signal (z-score),Gal(b1-3)Gal(b1-4)GlcNAc,0.043
same,glycan array binding signal (z-score),[11],-0.211
same,glycan array binding signal (z-score),[12],-0.718
same,glycan array binding signal (z-score),[13],1.04
same,glycan array binding signal (z-score),[14],-0.238
same,glycan array binding signal (z-score),[15],0.644
same,glycan array binding signal (z-score),[16],-0.527
same,glycan array binding signal (z-score),[17],-0.295
same,glycan array binding signal (z-score),Gal(b1-4)GlcNAc6P,0.159
same,glycan array binding signal (z-score),[18],2.1
same,glycan array binding signal (z-score),GlcA(b1-6)Gal,0.793
same,glycan array binding signal (z-score),[19],0.79
same,glycan array binding signal (z-score),[20],0.389
same,glycan array binding signal (z-score),[21],-0.798
same,glycan array binding signal (z-score),[22],-0.159
same,glycan array binding signal (z-score),[23],0.596

# From the supplement of paper PMC8728848
